The list is not random: actives were taken first. Their share in the collection is about 4.5%.
hcDAF12 agonist: H. contortus DAF-12 activation, primary screen; HEK293 hcDAF-12 lit1-tk-luc reporter, luminescence; 0% DMSO, 100% Δ7-dafachronic acid; activation, % at 6.8 µM; 370,000 tested, 1.4% active;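 active = activation above the mean of all tested compounds plus 3 SD, cut at about 5.5% in these data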;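 also: 100% = response to 3 µM Δ7-dafachronic acid high control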
DAX1 inh-1: inhibits human nuclear receptor DAX1; P51843; HEK293 Gal4-DAX1 luciferase reporter, luminescence; inhibition, % at 6.75 µM; 340,000 tested, 0.99% active; AID 504766;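 active = inhibition above the mean over all tested compounds plus 3 SD, cut at about 4.2% in these data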;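 also: 0% = DAX1-transfected cells with DMSO and 100% = empty-vector control cells with DMSO; inhibition shows as a rise in luminescence from relieved DAX1 repression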
Target sequence (P51843 207-470 limits assumed): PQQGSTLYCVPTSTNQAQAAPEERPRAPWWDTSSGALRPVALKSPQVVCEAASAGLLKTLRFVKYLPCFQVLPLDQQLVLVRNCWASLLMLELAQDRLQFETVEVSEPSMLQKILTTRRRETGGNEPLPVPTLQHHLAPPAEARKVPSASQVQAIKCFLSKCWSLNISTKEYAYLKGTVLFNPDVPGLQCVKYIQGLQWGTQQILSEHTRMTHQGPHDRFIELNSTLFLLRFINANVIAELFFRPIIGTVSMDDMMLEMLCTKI
ssDAF12 agonist: activates DAF-12 receptor from parasite S. stercoralis. 370,000 tested, 1% active. AID 652126. HEK293 ssDAF-12/GRIP1 lit1-tk-luc reporter, luminescence; % of 3 µM dafachronic acid response. activation, % at 6.8 µM;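 active = activation above the mean over all tested compounds plus 3 SD, cut at about 0.9% in these data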;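 also: 0% = DMSO-only wells and 100% = 3 µM delta7-dafachronic acid wells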
DAX1 inh-2: blocks DAX1 repression of SF-1 activated StAR promoter | HEK293T StAR-luciferase reporter, SF-1/DAX-1 repression relief | inhibition, % at 6.8 µM | 370,000 tested, 1.1% active | AID 652010;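 active = inhibition above the mean over all tested compounds plus 3 SD, cut at about 3.6% in these data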;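 also: 0% = DAX-1 cells with DMSO and 100% = cells lacking DAX-1 with DMSO; higher inhibition means more luminescence from relief of DAX-1 repression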
hgDAF12 agonist: agonists of H. glycines DAF-12 nuclear receptor | activation, % at 6.8 µM | HEK293 GAL4-hgDAF12 UAS-luciferase reporter, agonist luminescence; normalized to butyrate control | AID 687014 | 370,000 tested, 1.8% active;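 active = activation above a cutoff set at the mean of all screened compounds plus 3 SD, cut at about 10% in these data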;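 also: 0% = DMSO wells and 100% = sodium butyrate wells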
GAA850 FXN act: increases GAA850 frataxin promoter reporter activity. HEK293 lucGAA850 FXN promoter luciferase reporter, 24 h; percent of 10 µM SAHA response. activation, % at 6 µM. 360,000 tested, 0.56% active. AID 540364;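 active = activation above the average of all compounds screened plus 3 SD, cutoff fixed separately per campaign, cut at about 7.5% in these data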;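 also: 0% = DMSO wells and 100% = 10 µM SAHA wells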
The depositor's hits bear a star; x = no result shown.

SMILES	hcDAF12 agonist	DAX1 inh-1	ssDAF12 agonist	DAX1 inh-2	hgDAF12 agonist	GAA850 FXN act
COCCNC(=O)c1cc2c(s1)-c1ccc(Cl)cc1SC2	1	5.0*	1	2	13*	5
O=C(Nc1ccccc1)Nc1cccn(Cc2c(F)cccc2Cl)c1=O	-1	-1	-2	2	11*	1
Cc1ccc2nc(SCC(=O)Nc3ccc(C(N)=O)cc3)[nH]c2c1	-1	0	0	0	0	2
CN(C)c1ccc(/C=C/c2nc3ccccc3s2)cc1	-4	-3	-3	-2	-10	-13
NS(=O)(=O)c1ccc(NC(=O)CN2C(=O)C3C4C=CC(C4)C3C2=O)cc1 (stereo unspecified)	-1	5.5*	-1	1	-1	-2
Cc1ccc(NC(=O)C2CCN(C(=O)NC3CCCCC3)CC2)cc1Cl	-1	-1	-1	-1	-3	0
CCn1c(SCC(=O)c2cc(OC)ccc2OC)nnc1-c1ccncc1	3	0	0	0	-3	1
COC(=O)[C@]12C[C@H](CC(=O)NCCc3ccccc3OC)C(=O)N(Cc3cccc4ccccc34)C1=C[C@H](C(C)C)O[C@@H]2C1CC1	-1	x	-2	0	-3	x
CCOC(=O)C1CCN(C(=O)c2cc3cc(Cl)ccc3[nH]2)CC1	6.5*	1	-1	0	4	1
Cc1cccnc1NC(=S)Nc1ccc(F)cc1F	2	0	-2	1	11*	4
N#C/C(=C(/O)CSc1nnc(Cc2cccs2)n1C1CCCCC1)c1nc2ccccc2[nH]1	7.1*	2	1	0	-1	-2
Nc1ccccc1S(=O)(=O)NC1=NCCCCC1	1	4.4*	0	0	-3	0
COC(=O)c1nnn(-c2nonc2N)c1CN1CCCC1	-1	4.4*	-1	0	2	2
c1coc(-c2nnc(-c3ccc4c(c3)OCO4)o2)c1	3	x	0	3.7*	13*	x
CCOC(=O)c1[nH]c2ccccc2c1N=CN(C)C	5	1	-1	0	2	1
C=CCn1c(COc2ccc(Cl)cc2)nnc1SCC(=O)c1ccccc1	-1	x	-3	-1	-1	x
COc1cc(C=Nn2c(-c3cc(C)[nH]n3)n[nH]c2=S)cc(Br)c1O	0	x	-2	0	0	x
CC1(C)CC(=O)C(N=Nc2cc(Cl)c(Cl)c(Cl)c2)=C(O)C1	-1	0	-2	0	0	2
CCCCOCCCNC(=O)C[C@H]1C[C@@]2(C(=O)OC)C(=C[C@H](C3CCCC3)O[C@@H]2C)N(CCc2ccc(OC)c(OC)c2)C1=O	-1	x	-1	1	3	x
Oc1c(/C=N/c2ccccn2)sc2ccccc12	4	4.7*	1	1	3	6
O=c1c(/C=N\NS(=O)(=O)c2ccccc2)coc2ccc(Cl)cc12	-1	0	-1	-1	6	-1
CN(C)/C=C(\C#N)C(=O)Nc1ccc(F)c(Cl)c1	1	4	1.3*	1	3	2
CN1C(=O)C[C@@](C#N)(C(=O)Nc2nc3ccc(F)cc3s2)[C@H]1c1ccccc1	-2	x	-1	-1	-4	x
O=c1n(-c2ccc(Br)cc2)cnn1-c1ncccc1[N+](=O)[O-]	3	4.3*	-1	3	8	3
O=C(Nc1ccccc1)OCC(CN1CCCCC1)OC(=O)Nc1ccccc1 (stereo unspecified)	1	-1	0	0	2	-4
SMILES	hcDAF12 agonist	DAX1 inh-1	ssDAF12 agonist	DAX1 inh-2	hgDAF12 agonist	GAA850 FXN act
Cc1c(C(C)(C(=O)O)c2c(C)n(C)c3ccccc23)c2ccccc2n1C	5.7*	x	0	0	3	x
COc1cc(/C=N/NC(=O)c2ccccc2)ccc1O	4	5.9*	-1	1	5	2
CCn1ncc(C(=O)Nc2ccccc2C)c1C	2	0	-1	1	3	2
Cn1cc(C=C2C(=O)CC(C)(C)CC2=O)c2ccccc21	1	-2	1.3*	0	2	1
C(/C=C/c1ccccn1)=C\c1ccccc1	5	5.0*	0	1	7	3
CCOc1ccc(NC(=O)c2cc(-c3ccc(Cl)cc3)nc3ccccc23)cc1	0	x	-1	-1	0	x
O=C(NCCC1=CCCCC1)NC12CC3CC(CC(C3)C1)C2	5	0	0	3.7*	5	5
COc1ccc2c(c1OC)C(=O)OC2Nc1nc(-c2ccc([N+](=O)[O-])cc2)cs1 (stereo unspecified)	3	2	1.6*	0	5	3
CCN1CCN(C(=O)C2=CC(c3ccc(OC)cc3)=NS(=O)(=O)N2C)CC1	-1	1	-2	0	0	1
CCCCOC(=O)CCN1C(=O)/C(=C/c2ccccc2)SC1=S	2	x	-1	x	-1	x
O=C(CSc1ncnc2scc(-c3ccc(Cl)cc3)c12)Nc1ccccc1-c1ccccc1	-2	x	-2	-1	-2	x
O=C(NC1=NCCS1)c1cc(Cl)ccc1Cl	0	-1	-1	0	-1	-1
CN1C(=O)C[C@@](C#N)(C(=O)N2CCCC2)[C@H]1c1ccccc1	-1	x	-1	0	2	x
CC(C)C[C@@H]1COc2cccc(N3CCCC3)c2S(=O)(=O)N1C	-2	x	-2	-1	-4	x
COc1ccc(CC(=O)c2ccc(O)cc2O)cc1	1	5.8*	0	3	7	2
CC(=O)C1=CCC(c2ccc(Cl)cc2)N(S(=O)(=O)c2ccccc2)C1 (stereo unspecified)	0	x	-1	-2	1	x
O=C(NC1CCCCC1)N(Cc1cc2cc3c(cc2[nH]c1=O)OCCO3)C1CCCCC1	-2	4.8*	-1	-1	-3	-2
CC(=O)c1ccc(OCc2cc(C(=O)N(C)Cc3ccccn3)no2)cc1	4	0	1.0*	4.0*	9	3
Cc1csc(NC(=O)c2ccc[nH]c2=O)n1	1	1	-1	2	11*	5
CC(C)(C)c1ccc(S(=O)(=O)N2CCCC2C(=O)N2CCc3ccccc3C2)cc1 (stereo unspecified)	2	x	-1	0	0	x
O=C1C[C@@H]2CCN3C(=O)CCC[C@@H]([C@H]23)[C@@H]1Cc1ccccc1	-1	-1	-1	3.9*	-1	1
Cc1ccccc1NC(=O)c1ccc2c(c1)N(C)CCS2	2	2	-1	3.6*	12*	1
c1ccc(COc2ccc(OCCN3CCCCC3)cc2)cc1	6.0*	-1	-1	0	-1	2
COc1cc2c(c(OC)c1OC)-c1ccc(N(C)CC(OC)OC)c(=O)cc1[C@@H](NC(C)=O)CC2	1	-1	0	0	-3	2
